# In the supplement of paper PMC8728848:
# The sample as a whole holds a higher share of the strongest signals than the screen did.
# B1: HPAIIITrx (Helix pomatia), Q1KM18 (protein)
# chain: MLFVTIISLGLLAIVHGQCALKTIAFSAAIDREQTFDANQVVIYDIVITNHGNAYDNSTGLFTAPVDGMYSFQLNLLTIKEKEGWLELVHNGQLKVSVYAKQDSTYDSSSNSVIIKMKEGDRVNVRAHKKSGLFGRDDELYNTFSGHFLSGL
# Assays:
# Test in all cases: glycan array binding signal (z-score within array); higher = stronger binding
# Settings in all cases: glycan notation: IUPAC condensed, linker removed
# [1] = target: Fuc(a1-2)Gal(b1-3)GlcNAc(b1-2)Man(a1-3)[Fuc(a1-2)Gal(b1-3)GlcNAc(b1-2)Man(a1-6)]Man(b1-4)GlcNAc(b1-4)GlcNAc
# How it was run: (§1)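 The Consortium for Functional Glycomics database supplied 3228 glycan arrays, of which those lacking an available protein sequence were dropped. The binding signal, a within-array Z-score, was averaged across arrays of the same protein sequence and across linkers. Negative scores can be read as non-binding.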
# [2] = target: Fuc(a1-2)Gal(b1-3)GlcNAc(b1-3)[Gal(b1-4)[Fuc(a1-3)]GlcNAc(b1-6)]Gal(b1-4)Glc
# How it was run: as §1
# [3] = target: Fuc(a1-2)Gal(b1-3)[Fuc(a1-4)]GlcNAc(b1-2)Man(a1-3)[Fuc(a1-2)Gal(b1-3)[Fuc(a1-4)]GlcNAc(b1-2)Man(a1-6)]Man(b1-4)GlcNAc(b1-4)GlcNAc
# How it was run: as §1
# [4] = target: Fuc(a1-2)Gal(b1-4)GlcNAc
# How it was run: as §1
# [5] = target: Fuc(a1-2)Gal6S(b1-4)Glc
# How it was run: as §1
# [6] = target: Fuc(a1-2)[Gal(a1-3)]Gal
# How it was run: as §1
# [7] = target: Fuc(a1-2)[Gal(a1-3)]Gal(b1-4)[Fuc(a1-3)]Glc
# How it was run: as §1
# [8] = target: Fuc(a1-2)[GalNAc(a1-3)]Gal(b1-3)GalNAc(a1-3)[Fuc(a1-2)]Gal(b1-4)GlcNAc
# How it was run: as §1
# [9] = target: Fuc(a1-2)[GalNAc(a1-3)]Gal(b1-3)GalNAc(b1-3)Gal(a1-4)Gal(b1-4)Glc
# How it was run: as §1
# [10] = target: Fuc(a1-2)[GalNAc(a1-3)]Gal(b1-4)Glc
# How it was run: as §1
# [11] = target: Fuc(a1-2)[GalNAc(a1-3)]Gal(b1-4)GlcNAc(b1-2)Man(a1-3)[Fuc(a1-2)[GalNAc(a1-3)]Gal(b1-4)GlcNAc(b1-2)Man(a1-6)]Man(b1-4)GlcNAc(b1-4)GlcNAc
# How it was run: as §1
# [12] = target: Fuc(a1-2)[GalNAc(a1-3)]Gal(b1-4)GlcNAc(b1-3)Gal(b1-4)GlcNAc(b1-3)Gal(b1-4)GlcNAc
# How it was run: as §1
# [13] = target: Fuc(a1-2)[GalNAc(a1-3)]Gal(b1-4)GlcNAc(b1-3)[Fuc(a1-2)[GalNAc(a1-3)]Gal(b1-4)GlcNAc(b1-6)]GalNAc
# How it was run: as §1
# [14] = target: Fuc(a1-2)[GalNAc(a1-4)]Gal(b1-4)GlcNAc
# How it was run: as §1
# [15] = target: Fuc(a1-3)[Gal(b1-4)]GlcNAc(b1-4)Gal(b1-4)[Fuc(a1-3)]GlcNAc(b1-4)Gal(b1-4)[Fuc(a1-3)]GlcNAc
# How it was run: as §1
# [16] = target: Gal(a1-4)GlcNAc
# How it was run: as §1
# [17] = target: Gal(b1-2)Gal
# How it was run: as §1
# [18] = target: Gal(b1-3)GalNAc
# How it was run: as §1
# [19] = target: Gal(b1-3)GlcNAc(b1-2)[Gal(b1-3)GlcNAc(b1-6)]Man(a1-6)[Gal(b1-3)GlcNAc(b1-2)Man(a1-3)]Man(b1-4)GlcNAc(b1-4)GlcNAc
# How it was run: as §1
# [20] = target: Gal(b1-3)GlcNAc(b1-6)GalNAc
# How it was run: as §1
# [21] = target: Gal(b1-3)[Neu5Ac(a2-6)]GalNAc
# How it was run: as §1
# [22] = target: Gal(b1-4)Glc
# How it was run: as §1
# [23] = target: Gal(b1-4)GlcNAc(b1-2)Man(a1-3)[Gal(b1-4)GlcNAc(b1-2)Man(a1-6)]Man(b1-4)GlcNAc(b1-4)GlcNAc
# How it was run: as §1
# [24] = target: Gal(b1-4)GlcNAc(b1-2)Man(a1-3)[GlcNAc(b1-4)][Gal(b1-4)GlcNAc(b1-2)Man(a1-6)]Man(b1-4)GlcNAc(b1-4)GlcNAc
# How it was run: as §1
# [25] = target: Gal(b1-4)GlcNAc(b1-2)Man(a1-6)[GlcNAc(b1-2)Man(a1-3)]Man(b1-4)GlcNAc(b1-4)GlcNAc
# How it was run: as §1
# [26] = target: Gal(b1-4)GlcNAc(b1-3)[Gal(b1-4)GlcNAc(b1-6)]Gal(b1-4)GlcNAc
# How it was run: as §1
# [27] = target: Gal3S(b1-4)GlcNAc
# How it was run: as §1
# [28] = target: Gal4S(b1-4)GlcNAc
# How it was run: as §1
# [29] = target: GalNAc(a1-3)Gal
# How it was run: as §1
# [30] = target: GalNAc(a1-3)GalNAc
# How it was run: as §1
# [31] = target: GalNAc(a1-3)GalNAc(b1-3)Gal(a1-4)Gal(b1-4)Glc
# How it was run: as §1
# [32] = target: GalNAc(a1-3)GalNAc(b1-3)Gal(a1-4)Gal(b1-4)GlcNAc
# How it was run: as §1
# [33] = target: GalNAc(b1-3)GalNAc
# How it was run: as §1
# [34] = target: Glc(b1-4)Glc
# How it was run: as §1
# [35] = target: GlcA(b1-6)Gal
# How it was run: as §1
# [36] = target: GlcNAc(a1-3)Gal(b1-4)GlcNAc
# How it was run: as §1
# [37] = target: GlcNAc(a1-4)Gal(b1-4)GlcNAc(b1-3)Gal(b1-4)GlcNAc
# How it was run: as §1
# [38] = target: GlcNAc(a1-4)Gal(b1-4)GlcNAc(b1-3)Gal(b1-4)GlcNAc(b1-3)Gal(b1-4)GlcNAc
# How it was run: as §1
# [39] = target: GlcNAc(a1-6)Gal(b1-4)GlcNAc
# How it was run: as §1
# [40] = target: GlcNAc(b1-3)Gal(b1-4)GlcNAc(b1-3)Gal(b1-4)GlcNAc(b1-2)Man(a1-3)[GlcNAc(b1-3)Gal(b1-4)GlcNAc(b1-3)Gal(b1-4)GlcNAc(b1-2)Man(a1-6)]Man(b1-4)GlcNAc(b1-4)[Fuc(a1-6)]GlcNAc
# How it was run: as §1
# [41] = target: Kdn(a2-3)Gal(b1-3)GalNAc
# How it was run: as §1
# [42] = target: Kdn(a2-3)Gal(b1-4)Glc
# How it was run: as §1
# [43] = target: Kdn(a2-6)Gal(b1-4)GlcNAc
# How it was run: as §1
# [44] = target: Man(a1-2)Man(a1-3)Man
# How it was run: as §1
# [45] = target: Neu5Ac(a2-3)Gal(b1-4)GlcNAc6S
# How it was run: as §1
# [46] = target: Neu5Ac(a2-3)Gal(b1-4)[Fuc(a1-3)]GlcNAc(b1-3)Gal(b1-4)[Fuc(a1-3)]GlcNAc(b1-3)Gal(b1-4)[Fuc(a1-3)]GlcNAc
# How it was run: as §1
# [47] = target: Neu5Ac(a2-6)Gal(b1-4)GlcNAc(b1-2)Man(a1-3)[Man(a1-6)]Man(b1-4)GlcNAc(b1-4)GlcNAc
# How it was run: as §1
# [48] = target: Neu5Ac(a2-6)Gal(b1-4)GlcNAc(b1-2)Man(a1-6)Man(b1-4)GlcNAc(b1-4)GlcNAc
# How it was run: as §1
# [49] = target: Neu5Ac(a2-6)Gal(b1-4)GlcNAc(b1-2)Man(a1-6)[GlcNAc(b1-2)Man(a1-3)]Man(b1-4)GlcNAc(b1-4)GlcNAc
# How it was run: as §1
# [50] = target: Neu5Ac(a2-6)Gal(b1-4)GlcNAc(b1-3)Gal(b1-4)GlcNAc(b1-6)[Gal(b1-3)]GalNAc
# How it was run: as §1
# [51] = target: Neu5Ac(a2-6)Gal(b1-4)GlcNAc(b1-3)Gal(b1-4)[Fuc(a1-3)]GlcNAc(b1-3)Gal(b1-4)[Fuc(a1-3)]GlcNAc
# How it was run: as §1
# [52] = target: Neu5Ac(a2-6)Gal(b1-4)GlcNAc(b1-3)[Neu5Ac(a2-6)Gal(b1-4)GlcNAc(b1-6)]GalNAc
# How it was run: as §1
# [53] = target: Neu5Ac(a2-6)Gal(b1-4)GlcNAc(b1-6)[Gal(b1-3)]GalNAc
# How it was run: as §1
# [54] = target: Neu5Ac(a2-6)GalNAc(b1-4)GlcNAc6S
# How it was run: as §1
# [55] = target: Neu5Ac(a2-8)Neu5Ac(a2-3)Gal(b1-3)GalNAc(b1-4)[Neu5Ac(a2-8)Neu5Ac(a2-3)]Gal(b1-4)Glc
# How it was run: as §1
# [56] = target: Neu5Gc(a2-3)Gal(b1-4)Glc
# How it was run: as §1
binder,measurement,setting,value
B1,glycan array binding signal (z-score),[1],3.03
same,glycan array binding signal (z-score),[2],-0.143
same,glycan array binding signal (z-score),[3],3.07
same,glycan array binding signal (z-score),[4],-0.3
same,glycan array binding signal (z-score),[5],-0.211
same,glycan array binding signal (z-score),[6],-0.256
same,glycan array binding signal (z-score),[7],-0.413
same,glycan array binding signal (z-score),[8],4.37
same,glycan array binding signal (z-score),[9],3.47
same,glycan array binding signal (z-score),[10],2.02
same,glycan array binding signal (z-score),[11],6.33
same,glycan array binding signal (z-score),[12],2.94
same,glycan array binding signal (z-score),[13],3.2
same,glycan array binding signal (z-score),[14],3.52
same,glycan array binding signal (z-score),[15],-0.564
same,glycan array binding signal (z-score),[16],-0.387
same,glycan array binding signal (z-score),[17],0.163
same,glycan array binding signal (z-score),[18],-0.149
same,glycan array binding signal (z-score),[19],-0.132
same,glycan array binding signal (z-score),[20],-0.368
same,glycan array binding signal (z-score),[21],-0.314
same,glycan array binding signal (z-score),[22],-0.056
same,glycan array binding signal (z-score),[23],-0.38
same,glycan array binding signal (z-score),[24],-0.402
same,glycan array binding signal (z-score),[25],-0.301
same,glycan array binding signal (z-score),[26],-0.21
same,glycan array binding signal (z-score),[27],-0.024
same,glycan array binding signal (z-score),[28],-0.358
same,glycan array binding signal (z-score),[29],2.5
same,glycan array binding signal (z-score),[30],3.35
same,glycan array binding signal (z-score),[31],5.39
same,glycan array binding signal (z-score),[32],4.56
same,glycan array binding signal (z-score),[33],-0.254
same,glycan array binding signal (z-score),[34],-0.122
same,glycan array binding signal (z-score),[35],-0.196
same,glycan array binding signal (z-score),[36],0.416
same,glycan array binding signal (z-score),[37],1.69
same,glycan array binding signal (z-score),[38],2.06
same,glycan array binding signal (z-score),[39],-0.341
same,glycan array binding signal (z-score),[40],-0.228
same,glycan array binding signal (z-score),[41],-0.152
same,glycan array binding signal (z-score),[42],0.214
same,glycan array binding signal (z-score),[43],-0.263
same,glycan array binding signal (z-score),[44],-0.321
same,glycan array binding signal (z-score),[45],-0.337
same,glycan array binding signal (z-score),[46],0.089
same,glycan array binding signal (z-score),[47],-0.533
same,glycan array binding signal (z-score),[48],-0.31
same,glycan array binding signal (z-score),[49],-0.492
same,glycan array binding signal (z-score),[50],-0.292
same,glycan array binding signal (z-score),[51],-0.392
same,glycan array binding signal (z-score),[52],-0.408
same,glycan array binding signal (z-score),[53],-0.3
same,glycan array binding signal (z-score),[54],-0.278
same,glycan array binding signal (z-score),[55],-0.38
same,glycan array binding signal (z-score),[56],-0.237
